Data on 46 compounds can be found in PubChem BioAssay AID504850 (National Center for Advancing Translational Sciences (NCATS), 2011).

In all, about 2,300 compounds went through this assay and about 1,200 (52%) were called active. Not shown: some 34% with an inconclusive outcome. The set was probably picked from earlier hits. The list shows a part of the results. A number with no mark means an inactive call. Calls follow the shape of the dose curve; as a rule, active = well fitted inhibition curve with a large enough effect; inconclusive = small, poorly fitted or top-dose-only effect, or effect the other way; inactive = no such curve, though single readings can be large or run the other way.
% is scaled to controls: 0 for no effect and ±100 for the full control effect; potency is read from the fitted curve at half-maximal effect.

The test is described as follows: Confirmation screen for delayed death inhibitors of the malarial parasite plastid, 48 hour incubation. Also: nearly all actives have a fitted effect of over 65% in size. As to conditions: P. falciparum-infected erythrocytes, luciferase growth; series mostly up to 28.7 µM; activity change, negative = inhibition: at the top concentration. An excerpt: The goal of this screen is to discover new antimalarial compounds that act by inhibiting the development of the apicoplast in the malarial parasite Plasmodium falciparum. The biochemical processes that make this organelle essential for erythrocytic stage parasites are not well understood. However, antibiotics, such as azithromycin and tetracycline, which target the apicoplast translational machinery, have a potent antimalarial effect. […] We have developed a cell-based assay that measures parasite growth based on the expression of an integrated copy of a firefly luciferase reporter. To detect small molecules that cause this "delayed death phenotype, erythrocytes infected with the luciferase-expressing parasites were incubated with compounds for either one or two generations, corresponding to 48 and 96 hours, respectively. Compounds that inhibit parasite growth in the second generation, but not the first, should be enriched in antimalarials that target the apicoplast. Growth inhibition is detected by a decrease in luciferase activity. MLPCN Grant: R21 NS059500 Assay Provider: David Fidock and Eric Ekland, Columbia University Keywords: NIH Roadmap, MLPCN, MLI, MLSMR, qHTS, NCGC, qHTS, malaria, luciferase, viability
Four microliters of culture medium (RPMI 1640 with 0.5% w/v Albumax (GIBCO), 24 mM sodium bicarbonate and 10 ug/mL gentamycin) were dispensed by a Multi-drop Combi into white solid 1536-well plates (Grenier) and 23 nL compound was added by a pin tool. Four microliters of infected erythrocytes (2% hematocrit, 0.1% parasitemia final concentration) in culture medium were dispensed and the plates incubated for 48 hours at 37 C in 5% CO2. Two microliters of luciferase detection reagent was added and luminescence was detected by a ViewLux (PerkinElmer) reader.
On to `O=[N+]([O-])c1ccc(CNC2CCCc3ccccc32)cc1` (stereo unspecified), for which the “activity change, negative = inhibition” value is -49.5%.

On to `O=C(Nc1ccccc1SCC1CSc2nc3ccccc3c(=O)n21)c1cccc(Cl)c1` (stereo unspecified), for which the Potency was 11.2 µM (active).

Turning to `Cc1ccc(C(=O)NC2CCCCC2)cc1S(=O)(=O)N1CCCC1`, the Potency is 11.2 µM (active).

As for `O=C(c1cccc(S(=O)(=O)N2CCc3ccccc32)c1)N1CCN(c2ccccc2)CC1`, the Potency was 14.1 µM (active).

In the case of `CC(C)(C)OC(=O)CNC(=O)c1[nH]cnc1C(=O)NC1CCN(C(=O)OC(C)(C)C)CC1`, the Potency was 14.1 µM (active).

Consider `COc1ccccc1CNC(=O)c1ccc2c(=O)n3c(nc2c1)CCCCC3`, for which the Potency is 11.2 µM (active).

On to `CC(C)(C)c1ccc(C(O)CCCN2CCC(C(O)(c3ccccc3)c3ccccc3)CC2)cc1` (stereo unspecified), for which the Potency is 12.6 µM (active).

`COc1cc(C(=O)Nc2ccc(Nc3ccccc3)cc2)cc(OC)c1OC`: the Potency was 11.2 µM (active).

As to `Cc1ccc(NC(=O)c2cc(S(=O)(=O)N3CCc4ccccc43)cn2C)cc1`, the Potency was 11.2 µM (active).

`Cc1ccc(NC(=O)C(=Cc2ccc(C(=O)O)cc2)C(=O)Nc2ccc(C)cc2C)c(C)c1`: the Potency is 10 µM (active).

Turning to `Cc1ccc(C)c(-c2nnc(OCC(=O)Nc3cc(C)on3)c3ccccc23)c1`, the Potency is 14.1 µM (active).

On to `Clc1ccc2nnnc(-c3ccccc3)c2c1`, for which the Potency was 3.98 µM (active).

As to `OC1(c2cccs2)CN(c2ccc(Cl)cc2)C2=[N+]1CCCC2` (stereo unspecified), the Potency was 10 µM (active).

Take `COc1cc(/C=N/NC(=O)c2cc(-c3ccccc3OC(C)C)nc3ccccc23)ccc1O`: the Potency was 14.1 µM (active).

With `COc1ccc([N+](=O)[O-])c(S(=O)(=O)c2ccc(Cl)cc2)n1`, the “activity change, negative = inhibition” value is -12.9%.

Take `Cc1cc(C)n(-c2ccc(C(=O)Nc3ccc(S(=O)(=O)NCc4ccco4)cc3)cc2)n1`: the Potency is 10 µM (active).

For `CCCCNC(=O)c1onc(CSc2cc(C)ccc2C)c1C(=O)O`, the “activity change, negative = inhibition” value was -13.3%.

In the case of `COc1ccccc1Nc1nnc(SCc2cc(=O)n3ccsc3n2)s1`, the Potency is 12.6 µM (active).

As to `CN1c2ccccc2-c2nc3ccccc3n2C1c1cccs1` (stereo unspecified), the Potency was 7.08 µM (active).

Consider `NC1=NC[C@H](Cc2ccc(O)cc2)N1CCc1cccc(F)c1`, for which the Potency was 7.94 µM (active).

`O=C(C1=C[C@@H](c2csc3ccccc23)C[C@@H](OCCCCO)O1)N1CCN(Cc2ccc3c(c2)OCO3)CC1`: the Potency is 10 µM (active).

In the case of `O=C(/C=C/c1ccccc1)Nc1sc2c(c1C(=O)O)CCC2`, the “activity change, negative = inhibition” value is -6.98%.

On to `CSc1ccccc1OCc1cc(C(=O)N2C[C@H]3CC[C@H]2C3)no1`, for which the “activity change, negative = inhibition” value is -29.5%.

For the compound `Cc1[nH]c(=O)[nH]c(=O)c1S(=O)(=O)N1CCCC(C(=O)N2CCN(c3cccc(C(F)(F)F)c3)CC2)C1` (stereo unspecified), the Potency was 12.6 µM (active).

In the case of `COc1cccc(/C=C2\SC(=O)N(CCC(=O)NC3CCS(=O)(=O)C3)C2=O)c1` (stereo unspecified), the “activity change, negative = inhibition” value is -17.6%.

Consider `CCOC(=O)c1cnc2ccccc2c1NCCc1ccc(OC)c(OC)c1`, for which the Potency is 11.2 µM (active).

`CCC(=O)N1CCN(c2ccc(NC(=O)c3ccc([N+](=O)[O-])o3)cc2Cl)CC1`: the Potency is 12.6 µM (active).

For the compound `C=CCSC(=C(C#N)C#N)c1cc2c([nH]1)CCCC2`, the Potency was 7.08 µM (active).

Turning to `Cc1ccc(NC(=O)CSc2cccc3cccnc23)c(C)c1`, the “activity change, negative = inhibition” value is -34.4%.

As for `Cc1ccc2cc(C)c(SCC(=O)NCc3ccco3)nc2c1`, the “activity change, negative = inhibition” value was -22.8%.

For `CCN(CC)S(=O)(=O)c1ccc(C2=NOC3(C2)N(C)c2ccccc2C3(C)C)cc1` (stereo unspecified), the Potency is 12.6 µM (active).

Turning to `COc1ccccc1/C=C/C(=O)/C=C/c1ccccc1O`, the Potency was 1.41 µM (active).

Take `Cn1nc([N+](=O)[O-])nc1Sc1nnc(-c2ccccc2)o1`: the Potency is 11.2 µM (active).

For the compound `O=C(Nc1ccccc1)C1=C[C@@H](C2CCCCC2)C[C@@H](OCc2ccc(CO)cc2)O1`, the Potency was 11.2 µM (active).

With `CC[n+]1ccc(/C=C/c2c[nH]c3ccccc23)cc1`, the Potency is 0.355 µM (active).

As to `CCOc1c(Cl)cc(C(=O)Nc2ccccc2C(=O)O)cc1Cl`, the “activity change, negative = inhibition” value was -9.43%.

Turning to `CCOC(=O)c1c(S(=O)(=O)NCC(=O)Nc2cccc(C)c2C)c(C)n(C)c1C`, the “activity change, negative = inhibition” value was -28.7%.

With `Clc1ccc(-c2c[n+](Cc3ccc(Cl)cc3Cl)c3n2CCCCC3)cc1`, the Potency was 1.26 µM (active).

On to `COC(=O)c1ccc(CNCC(=O)Nc2ccc(C(=O)OC)cc2)cc1`, for which the “activity change, negative = inhibition” value is -23.3%.

As to `Cc1ccc(C)c(-c2cc(C(=O)Nc3nccs3)c3ccccc3n2)c1`, the Potency is 4.47 µM (active).

Regarding `O=C(c1cccc(Cl)c1)c1nn(-c2ccccc2)c(=O)cc1C(F)(F)F`, the Potency was 12.6 µM (active).

As to `COc1cccc2sc(Nc3nnc(-c4ccccc4Cl)o3)nc12`, the Potency was 12.6 µM (active).

Take `COc1ccc(C)cc1NC(=O)C1CCN(S(=O)(=O)c2ccc3c(c2)NC(=O)CO3)CC1`: the Potency was 12.6 µM (active).

In the case of `COc1ccc(C2c3c(ncn(CCCN4CCOCC4)c3=N)Oc3ccc4ccccc4c32)cc1OC` (stereo unspecified), the Potency is 5.01 µM (active).

On to `Cc1cccc(N(C)C(=O)CN(C)S(=O)(=O)c2ccc3c(c2)c(=O)n(C)c(=O)n3C)c1`, for which the Potency is 12.6 µM (active).

In the case of `COc1ccc2c(c1OC)C(=O)N1N=C(c3ccccc3)CC21` (stereo unspecified), the Potency was 5.01 µM (active).
